From PubChem
Sampled rows, rich in hits. Any-hit rate of the full collection: about 10%.
CCT chaperon mod = changes cytosolic chaperonin activity. actives 0.3% (n = 360,000). activity change, % (concentration not given with the values), hits read low. purified chaperonin ATPase assay, HTRF ADP detection, 30 min; in the data active means activity change below about -30%
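First, chaperonin was dispensed at 40 nM or 20 nM final depending on batch activity. Next, compounds were pinned at 76 uM and ATP added at 10 uM. After 30 min at 37 °C, ADP detection reagents ran 30 min at ambient temperature.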
Mm-Cpn inhibitor = M. maripaludis TRiC chaperonin inhibition | Potency, µM (doses to about 76.9 µM), hits mostly inhibitors | actives 0.031% (n = 330,000) | purified Mm-Cpn ATPase, ADP Transcreener TR-FRET; further: nearly all actives have a fitted effect of over 80% in size
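Quantitative HTS used 25 nM Mm-CPN and 10 uM ATP in magnesium/KCl Tris buffer, pH 7.4, with 1 mM DTT. Hydrolysis ran 30 min at 37°C; ADP was read by HTRF.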
VDR inh = inhibitors of human vitamin D receptor. P11473. VDR-SRC2-3 peptide fluorescence polarization, 2 h. Potency, µM, usual class: inhibitors. actives 0.93% (n = 400,000). AID 504847
Target sequence (P11473 whole entry, looked up): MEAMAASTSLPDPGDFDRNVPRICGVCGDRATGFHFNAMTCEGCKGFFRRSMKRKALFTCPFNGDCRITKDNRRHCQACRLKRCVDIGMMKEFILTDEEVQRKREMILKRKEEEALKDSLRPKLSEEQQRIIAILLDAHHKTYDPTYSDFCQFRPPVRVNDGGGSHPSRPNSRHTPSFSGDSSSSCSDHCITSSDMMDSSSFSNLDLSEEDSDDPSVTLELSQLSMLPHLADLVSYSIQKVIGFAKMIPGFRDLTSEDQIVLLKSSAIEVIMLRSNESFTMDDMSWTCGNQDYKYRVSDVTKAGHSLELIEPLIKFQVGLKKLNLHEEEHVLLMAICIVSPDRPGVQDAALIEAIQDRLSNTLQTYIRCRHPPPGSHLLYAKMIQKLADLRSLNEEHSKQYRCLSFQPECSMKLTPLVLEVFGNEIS
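Measured by FP: displacement of SRC2-3 coactivator peptide from VDR by library compounds, following a two-hour ambient incubation.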
G9a inh = blocks human histone lysine methyltransferase G9a | Q96KQ7 | G9a H3K9 monomethylation, AlphaScreen, 2 h | Potency, µM (top dose mostly 102 µM), most hits filed as inhibitors | actives 8.8% (n = 350,000); further: nearly all actives have a fitted effect of over 75% in size
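Quantitative HTS format: methyltransferase activity on a biotin-tagged H3K9 peptide is measured by AlphaScreen, using a rabbit anti-monomethyl-H3K9 antibody with streptavidin donor and anti-IgG acceptor beads. Final levels are 20 nM enzyme, 500 nM peptide, 20 uM SAM; 2 h RT.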
Sfp PPTase inh = inhibitors of Bacillus subtilis Sfp phosphopantetheinyl transferase | Q9F4F7 | actives 3.5% (n = 310,000) | Biochemical Sfp PPTase activity, qHTS | Potency, µM, hits mostly inhibitors;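 further: the enzyme is Sfp with the accession as filed and its product quenches rhodamine fluorescence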
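After 15 min at room temperature with compound, 15 nM Sfp received 5 uM rhodamine-CoA plus 12.5 uM BHQ-2-ybbR (50 mM Hepes pH 7.6, 10 mM MgCl2). Rate came from the fluorescence difference over 30 min, ex 525/em 598 nm.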
PLK1 PBD inh = blocks phosphopeptide binding to human PLK1 polo-box domain; Plk1 PBD binding of FITC phosphopeptide, fluorescence polarization; P53350; actives 2.8% (n = 360,000); Potency, µM, most hits filed as inhibitors; further: series mostly up to about 57 µM; nearly all actives have a fitted effect of over 65% in size
Of the large screens only hits and unclear results are named; the others gave an inactive call; ! = repeats disagree. Unless noted, the call rests on the fitted dose curve; in most records, active means well fitted curve in the direction sought with a large enough effect; inconclusive means small, poorly fitted or top-dose-only effect, or another doubt; inactive means no such curve, though single readings can be large; an effect the other way counts as inactive or inconclusive.

CSc1ccc(CCNC(=O)c2cc3c(-c4ccccc4F)nn(C)c3s2)cc1	none (no result: CCT chaperon mod, Mm-Cpn inhibitor, Sfp PPTase inh, PLK1 PBD inh)
CCn1c2ccccc2c2n[nH]c(=S)nc21	G9a inh 7.94µM, Sfp PPTase inh 50.1µM, PLK1 PBD inh inconclusive
COc1ccc(-c2nnc3sc(C(C)N4C(=O)c5ccccc5C4=O)nn23)cc1 (configuration not stated)	VDR inh inconclusive, G9a inh inconclusive, PLK1 PBD inh 24µM
CCOC(=O)c1c(C)n(-c2ccccc2)c2ccc(OC(=O)c3ccc(OCC)c(OCC)c3)cc12	none (no result: CCT chaperon mod, Mm-Cpn inhibitor, Sfp PPTase inh, PLK1 PBD inh)
O=C(CSc1nnc(-c2cccnc2)n1Cc1ccccc1)NCc1ccco1	none
CC1CCCC/C1=N\NS(=O)(=O)c1ccc(Br)cc1 (configuration not stated)	G9a inh 3.5µM
Cn1c(N)c(C(=O)Nc2c(Cl)cccc2Cl)sc1=S	G9a inh 50.1µM
COc1ccccc1Cn1c(CNS(=O)(=O)c2ccc(Cl)s2)nc2cccnc21	none (no result: CCT chaperon mod, Mm-Cpn inhibitor, Sfp PPTase inh, PLK1 PBD inh)
COc1ccc(NC2CCCN(C(=O)COc3ccc(C)cc3)C2)cc1 (configuration not stated)	G9a inh 16µM
O=C(NCCCn1ccnc1)C(F)(F)C(F)(F)C(=O)NCCCn1ccnc1	G9a inh 14µM, Sfp PPTase inh inconclusive
CN(C)c1nc(N)nc(/C(C#N)=C/C2CC3C=CC2C3)n1 (configuration not stated)	G9a inh inconclusive, Sfp PPTase inh 56.2µM
COC(=O)c1ccccc1NC(=O)CCC(=O)N1CC(C)Sc2ccccc21 (configuration not stated)	none (no result: CCT chaperon mod, Mm-Cpn inhibitor, Sfp PPTase inh, PLK1 PBD inh)
Cc1onc(NC(=O)NC(=O)c2ccccc2F)c1Br	none (no result: G9a inh)
CCC(C)Sc1c(C(C)C)cnc2c1c(=O)n(C)c(=O)n2C (configuration not stated)	G9a inh inconclusive (no result: CCT chaperon mod, Mm-Cpn inhibitor, Sfp PPTase inh, PLK1 PBD inh)
COc1ccc(C[C@H]2CN3C(=NC[C@@H]3Cc3ccccc3)N2CCNC(=O)c2ccc(C)c(Br)c2)cc1	Sfp PPTase inh 32µM, PLK1 PBD inh inconclusive (no result: Mm-Cpn inhibitor, G9a inh)
O=[N+]([O-])c1ccccc1/C=C/C=N/Nc1nc(N2CCCCC2)nc(N2CCCCC2)n1	VDR inh inconclusive, G9a inh 40µM, Sfp PPTase inh inconclusive, PLK1 PBD inh 27µM
O=C(CN1C(=O)COc2ccc(S(=O)(=O)NC3CCCC3)cc21)NCc1ccccc1Cl	none (no result: CCT chaperon mod, Mm-Cpn inhibitor, Sfp PPTase inh, PLK1 PBD inh)
CCOc1ccc(NC(=O)CCCn2c(C)c3cnn(-c4ccccc4)c(=O)c3c2C)cc1	none (no result: CCT chaperon mod, Mm-Cpn inhibitor, Sfp PPTase inh, PLK1 PBD inh)
O=C(O)c1ccc(C2Nc3ccccc3-c3nnc(SCc4ccc(Cl)cc4)nc3O2)cc1 (configuration not stated)	none (no result: CCT chaperon mod, Mm-Cpn inhibitor, Sfp PPTase inh, PLK1 PBD inh)
COc1ccc(CNC(=O)c2ccc3c(c2)nc2n3CCCCC2)c(OC)c1	none (no result: CCT chaperon mod, Mm-Cpn inhibitor, Sfp PPTase inh, PLK1 PBD inh)
CCOc1ccc(NC(=O)Nc2cc3c(cc2N2CCCCC2)n(C)c(=O)n3C)cc1	none (no result: CCT chaperon mod, Mm-Cpn inhibitor, Sfp PPTase inh, PLK1 PBD inh)
COc1cc(-c2n[nH]c(=S)n2/N=C/c2cccn2C)cc(OC)c1OC	G9a inh inconclusive, Sfp PPTase inh inconclusive
CCOC(=O)c1cc(-c2ccc(F)cc2)n(CCC(=O)Nc2cc(OC)cc(OC)c2)c1C	G9a inh inconclusive (no result: CCT chaperon mod, Mm-Cpn inhibitor, Sfp PPTase inh, PLK1 PBD inh)
O=C(CCc1nnc(CCc2c[nH]c3ccccc23)o1)NC1CCC1	VDR inh inconclusive, PLK1 PBD inh 24µM (no result: G9a inh)
CC(=O)c1cccc([N+](=O)[O-])c1	none (no result: Sfp PPTase inh)
N#Cc1ccc(C(=O)NCc2ccc3c(c2)CCN3C(=O)c2ccc(F)cc2)cc1	none (no result: CCT chaperon mod, Mm-Cpn inhibitor, Sfp PPTase inh, PLK1 PBD inh)
CCN(CC)CCNC(=O)c1ccc(Cn2c(SCc3ccccc3)nc3cccnc32)cc1	none (no result: CCT chaperon mod, Mm-Cpn inhibitor, Sfp PPTase inh, PLK1 PBD inh)
COc1cc(/C=C/c2nc(C#N)c(NCCc3ccccc3)o2)cc(OC)c1OC	G9a inh inconclusive (no result: CCT chaperon mod, Mm-Cpn inhibitor, Sfp PPTase inh, PLK1 PBD inh)
CN(C)CCN(C(=O)c1ccccc1Cl)c1nc2c(Cl)cccc2s1	G9a inh 10µM
Cc1cc(S(=O)(=O)Nc2c(C(=O)O)[nH]c3ccccc23)ccc1F	Mm-Cpn inhibitor inconclusive, G9a inh inconclusive
O=c1c2c([nH]c3ccccc13)C(=C1CCCC1)CC2	G9a inh 35.5µM
Cc1nc(NCCc2ccccc2)c2oc3ccccc3c2n1	G9a inh 79µM
COc1ccc(N2CC(C)Cn3c2nc2c3c(=O)n(Cc3ccccc3)c(=O)n2C)c(OC)c1 (configuration not stated)	G9a inh 6.3µM
Cc1ccc(N2C(=O)CSC23C(=O)N(CC(=O)NCc2ccccc2)c2ccccc23)cc1C (configuration not stated)	none (no result: CCT chaperon mod, Mm-Cpn inhibitor, Sfp PPTase inh, PLK1 PBD inh)
CCn1c(-c2ccco2)nc2ccccc21	G9a inh 6.31µM, Sfp PPTase inh 39.8µM
CC(C)(C)NC(=O)NC(=O)CN1CCN(Cc2ccccc2)CC1	PLK1 PBD inh 30µM
